RGS16-Gao HTS: modulates binding between human RGS16 and Galphao; bead-based flow cytometry RGS16-Galphao binding, fluorescence; actives lie on both sides; binding response (% of control), % at 10 µM; hit rate 0.38% among 220,000; AID 1441;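 further: Galphao activated by GDP with aluminum fluoride before binding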
Target sequence (O15492 whole entry, looked up): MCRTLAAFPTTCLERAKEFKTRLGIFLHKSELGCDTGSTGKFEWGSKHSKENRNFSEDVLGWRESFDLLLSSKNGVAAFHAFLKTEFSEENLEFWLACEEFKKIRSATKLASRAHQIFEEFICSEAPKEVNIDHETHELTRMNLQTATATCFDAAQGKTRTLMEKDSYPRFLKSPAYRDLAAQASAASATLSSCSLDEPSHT
Target sequence (P09471 whole entry, looked up): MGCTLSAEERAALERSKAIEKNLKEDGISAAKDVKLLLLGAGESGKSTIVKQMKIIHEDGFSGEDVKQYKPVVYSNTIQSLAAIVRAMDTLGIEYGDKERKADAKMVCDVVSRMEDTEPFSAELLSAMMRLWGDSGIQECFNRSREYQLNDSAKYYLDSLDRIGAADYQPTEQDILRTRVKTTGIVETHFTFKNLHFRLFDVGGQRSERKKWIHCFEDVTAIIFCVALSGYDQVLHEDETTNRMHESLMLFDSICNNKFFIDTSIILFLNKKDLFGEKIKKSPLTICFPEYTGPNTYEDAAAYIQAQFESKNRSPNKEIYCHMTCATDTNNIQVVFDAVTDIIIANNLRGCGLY
RGS7-Gao: regulators of human RGS7-Galphao interaction. AID 1439. P09471. Multiplexed bead flow cytometry, RGS7-Galphao binding; actives lie on both sides. binding response (% of control), % at 10 µM. hit rate 0.35% among 220,000; in the data active means binding response below about 49% or above about 150%; inconclusive means no clear call, values can overlap the other calls; inactive means in between;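 further: fluorescent Galphao held in activated GDP-AlF4 state binding bead-coupled RGS7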
Target sequence (P09471 whole entry, looked up): as above
GSH bead fluor: compound fluoresces at 488/530 nm on GSH beads. fluorescence (KMESF) at 10 µM. hit rate 0.25% among 190,000. GSH beads flow cytometry, compound fluorescence 488/530 nm; active compounds read high; in the data active means fluorescence above about 89;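 further: glutathione beads carrying GST-tagged Bcl family fusion proteins plus one bare bead set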
Avidin fluor: compound fluoresces at 488/530 nm on avidin beads. fluorescence (KMESF) at 10 µM. compound fluorescence 488/530 nm, flow cytometry; active compounds read high. AID 1775. hit rate 0.38% among 220,000; in the data active means fluorescence above about 47
RGS4-Gao reg: modulates binding of RGS4 to human Galphao; hit rate 0.33% among 220,000; Multiplexed bead flow cytometry; actives lie on both sides; binding response (% of control), % at 10 µM; P09471; in the data active means binding response below about 49% or above about 150%; inactive means in between;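 further: fluorescent Galphao activated with aluminum fluoride binding bead-coupled RGS4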
RGS8-Gao reg: modulates binding of RGS8 to human Galphao; multiplexed bead flow cytometry; actives lie on both sides; response (percent of control binding), % at 10 µM; hit rate 0.34% among 220,000; AID 1423; in the data active means response below about 60% or above about 140%; inactive means in between;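 further: Galphao activated as the GDP aluminium fluoride complex binding bead-coupled RGS8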
RGS-Gao: regulators of human RGS4-Galphao interaction; shares compounds with RGS16-Gao HTS; multiplexed bead flow cytometry, RGS–Galpha-o binding; RGS4–Galpha-o binding response, % at 10 µM; hit rate 99% among 1,600; AID 1504;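 further: fluorescently labeled Galpha-o bound to GDP with aluminium fluoride binding biotinylated RGS beads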
Avidin counter: interferes with biotinylated probe binding to avidin beads | shares compounds with RGS16-Gao HTS | streptavidin beads, fluorescein-biotin binding, flow cytometry | inhibition, % at 10 µM | 1,700 tested, under 10 active;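 active means inhibition above 50%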;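 further: median green fluorescence of gated singlet beads compared with DMSO control wells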
RGS8-Gao confirm: confirmation of regulators of human RGS8-Galphao interaction. shares compounds with RGS16-Gao HTS. bead-based flow cytometry RGS8-Galphao binding, fluorescence; actives lie on both sides. binding response (% of control), % at 10 µM. hit rate 3% among 1,700. AID 1836; in the data active means binding response below about 72% or above about 130%; inactive means in between;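 further: Galphao activated as GDP AlF4 complex before binding bead RGS8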
RGS7-Gao single: RGS7-Galphao interaction regulation, single point confirmation | hit rate 7.8% among 1,700 | response (percent of control binding), % at 10 µM | bead-based flow cytometry RGS7-Galphao binding; actives lie on both sides | AID 1837 | shares compounds with RGS16-Gao HTS; in the data active means response below about 75% or above about 130%; inactive means in between;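 further: fluorescent Galphao activated with GDP and aluminum fluoride binding bead-coupled RGS7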
RGS16-Gao single: confirmation of regulators of human RGS16-Galphao interaction | response (% of control binding), % at 10 µM | bead-based flow cytometry, RGS16-Galphao binding; actives lie on both sides | hit rate 4% among 1,700 | AID 1838 | shares compounds with RGS16-Gao HTS; in the data active means response below about 74% or above about 130%; inactive means in between;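 further: Galphao activated as the GDP aluminium fluoride complex binding bead-coupled RGS16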
RGS4-Gao confirm: confirmation of regulators of human RGS4-Galphao interaction; shares compounds with RGS16-Gao HTS; RGS4-Galphao binding, multiplexed bead flow cytometry; actives lie on both sides; binding response (% of control), % at 10 µM; hit rate 4% among 1,700; AID 1840; in the data active means binding response below about 74% or above about 130%; inactive means in between
RGS19-Gao single: confirmation of regulators of human RGS19-Galphao interaction; shares compounds with RGS16-Gao HTS; response (percent of control binding), % at 10 µM; bead-based flow cytometry RGS19-Galphao binding; actives lie on both sides; hit rate 5% among 1,700; in the data active means response below about 50% or above about 160%; inactive means in between
A number is an active result; [ ] = remark or other dose. In the library only some 1.2% were active in any assay of this set; here they are far more common. Unless noted, how the calls were made is not given here.

`COc1cc(C(=S)N2CCOCC2)ccc1OC(=O)c1cc([N+](=O)[O-])c(C)c([N+](=O)[O-])c1` gave RGS16-Gao HTS 6.2, RGS7-Gao inactive, GSH bead fluor inactive, Avidin fluor inactive, RGS4-Gao reg inactive, RGS8-Gao reg inactive, RGS-Gao 86, Avidin counter inactive, RGS8-Gao confirm inactive, RGS7-Gao single inactive, RGS16-Gao single inactive, RGS4-Gao confirm inactive and RGS19-Gao single inactive.
`Cc1ccc2c(c1)NC(=O)C(CC(=O)NCc1ccc(F)cc1)O2` (configuration not stated) gave RGS16-Gao HTS inactive, RGS7-Gao inactive, GSH bead fluor inactive, Avidin fluor inactive, RGS4-Gao reg inactive and RGS8-Gao reg inactive.
Screening COc1ccc(-n2cnc3scc(-c4ccccc4)c3c2=O)cc1 returned RGS16-Gao HTS inactive, RGS7-Gao inactive, GSH bead fluor inactive, Avidin fluor inactive, RGS4-Gao reg inactive and RGS8-Gao reg inactive.
`O=C(NS(=O)(=O)c1ccc2c(c1)OCCO2)c1ccccc1` gave RGS16-Gao HTS inactive, RGS7-Gao inactive, GSH bead fluor inactive, Avidin fluor inactive, RGS4-Gao reg inactive and RGS8-Gao reg inactive.
`Cc1ccsc1/C=N/N1CCN(c2ccccc2)CC1` gave RGS16-Gao HTS inactive, RGS7-Gao inactive, GSH bead fluor inactive, Avidin fluor inactive, RGS4-Gao reg inactive and RGS8-Gao reg inactive.
O=C(O)c1cc(S(=O)(=O)N2CCOCC2)ccc1N1CCCCC1 was read as RGS16-Gao HTS inactive, RGS7-Gao inactive, GSH bead fluor inactive, Avidin fluor inactive, RGS4-Gao reg inactive and RGS8-Gao reg inactive.
Screening CCOc1ccc2nc(NC(=O)C(NS(=O)(=O)c3cccc4nsnc34)C(C)C)sc2c1 (configuration not stated) returned RGS16-Gao HTS inactive, RGS7-Gao inactive, GSH bead fluor inactive, Avidin fluor inactive, RGS4-Gao reg 153.0[activator], RGS8-Gao reg inactive, Avidin counter inactive, RGS8-Gao confirm inactive, RGS7-Gao single inactive, RGS16-Gao single inactive, RGS4-Gao confirm inactive and RGS19-Gao single inactive.
CC(=O)OCC(=O)Nc1ccc([N+](=O)[O-])cc1Cl was read as RGS16-Gao HTS inactive, RGS7-Gao inactive, GSH bead fluor inactive, Avidin fluor inactive, RGS4-Gao reg inactive and RGS8-Gao reg inactive.
For Cc1c(NC(=O)COC(=O)c2ccc(S(=O)(=O)N3CCOCC3)cc2)c(=O)n(-c2ccccc2)n1C the results were RGS16-Gao HTS inactive, RGS7-Gao inactive, GSH bead fluor inactive, Avidin fluor inactive, RGS4-Gao reg inactive and RGS8-Gao reg inactive.
COc1ccc(OCCNS(=O)(=O)c2ccccc2)cc1 was read as RGS16-Gao HTS inactive, RGS7-Gao inactive, GSH bead fluor inactive, Avidin fluor inactive, RGS4-Gao reg inactive and RGS8-Gao reg inactive.
Cc1nc(Cl)c(C(=O)NCCC(C)C)c(C)c1[N+](=O)[O-] was read as RGS16-Gao HTS 177.6[activator], RGS7-Gao inactive, GSH bead fluor inactive, Avidin fluor inactive, RGS4-Gao reg inactive, RGS8-Gao reg inactive, RGS-Gao 104.6, Avidin counter inactive, RGS8-Gao confirm inactive, RGS7-Gao single inactive, RGS16-Gao single inactive, RGS4-Gao confirm inactive and RGS19-Gao single inactive.
`O=C(CN1C(=O)/C(=C/c2cccc(Br)c2)SC1=S)N1CCCC1` gave RGS16-Gao HTS inactive, RGS7-Gao inactive, GSH bead fluor inactive, Avidin fluor inactive, RGS4-Gao reg inactive and RGS8-Gao reg inactive.
For Cc1ccsc1C1C2=C(CCCC2=O)Nc2ncnn21 (configuration not stated) the results were RGS16-Gao HTS inactive, RGS7-Gao inactive, GSH bead fluor inactive, Avidin fluor inactive, RGS4-Gao reg inactive and RGS8-Gao reg inactive.
For CCn1c(SCC(=O)C(C)(C)C)nnc1-c1ccccn1 the results were RGS16-Gao HTS inactive, RGS7-Gao inactive, GSH bead fluor inactive, Avidin fluor inactive, RGS4-Gao reg inactive and RGS8-Gao reg inactive.
For COc1ccccc1OCCOCCOc1ccc(C)cc1[N+](=O)[O-] the results were RGS16-Gao HTS 295[activator], RGS7-Gao inactive, GSH bead fluor inactive, Avidin fluor inactive, RGS4-Gao reg inactive, RGS8-Gao reg inactive, RGS-Gao 116, Avidin counter inactive, RGS8-Gao confirm inactive, RGS7-Gao single inactive, RGS16-Gao single inactive, RGS4-Gao confirm inactive and RGS19-Gao single inactive.
Screening O=C(CCN1C(=O)/C(=C/c2ccccc2Cl)SC1=S)NC1=NCCS1 returned RGS16-Gao HTS inactive, RGS7-Gao inactive, GSH bead fluor inactive, Avidin fluor inactive, RGS4-Gao reg inactive, RGS8-Gao reg 157[activator], RGS-Gao 127, Avidin counter inactive, RGS8-Gao confirm inactive, RGS7-Gao single inactive, RGS16-Gao single inactive, RGS4-Gao confirm inactive and RGS19-Gao single inactive.
For O=C(Cc1ccc(Br)cc1)OCC(=O)c1ccc2c(c1)OCCO2 the results were RGS16-Gao HTS inactive, RGS7-Gao 41.6, GSH bead fluor inactive, Avidin fluor inactive, RGS4-Gao reg 47.1, RGS8-Gao reg 53.5, Avidin counter inactive, RGS8-Gao confirm inactive, RGS7-Gao single inactive, RGS16-Gao single inactive, RGS4-Gao confirm inactive and RGS19-Gao single inactive.
For COCCNc1nc2nonc2nc1N(C)Cc1cccc2cnccc12 the results were RGS16-Gao HTS inactive, RGS7-Gao inactive, GSH bead fluor inactive, Avidin fluor inactive, RGS4-Gao reg inactive and RGS8-Gao reg inactive.
For Cc1ccc(C(=O)COC(=O)CCCC(=O)Nc2cc(C(F)(F)F)ccc2Cl)cc1C the results were RGS16-Gao HTS 10.8, RGS7-Gao 12.0, GSH bead fluor inactive, Avidin fluor inactive, RGS4-Gao reg 19.8, RGS8-Gao reg 25.6, Avidin counter inactive, RGS8-Gao confirm inactive, RGS7-Gao single inactive, RGS16-Gao single inactive, RGS4-Gao confirm inactive and RGS19-Gao single inactive.

Screening results (PubChem BioAssay)
